Compounds without any hit were thinned out: in the full panel of roughly 83,000, 20% have a hit.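 Values shown are percent growth following 48 h exposure of cells in 96-well plates to a single concentration of compound; below 10 was considered active.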 Calls of active or inactive are those of the source.
What was measured:
Assay in all cases: NCI-60 one-dose screen, 48 h (100 = growth as untreated, 0 = no growth, -100 = all killed)
Details in all cases: 10 µM unless noted
SR leukemia = test system: SR leukemia
RPMI-8226 leukemia = test system: RPMI-8226 leukemia
OVCAR-8 ovarian = test system: OVCAR-8 ovarian
OVCAR-5 ovarian = test system: OVCAR-5 ovarian
OVCAR-4 ovarian = test system: OVCAR-4 ovarian
SK-OV-3 ovarian = test system: SK-OV-3 ovarian
IGROV1 ovarian = test system: IGROV1 ovarian
OVCAR-3 ovarian = test system: OVCAR-3 ovarian
HS 578T breast = test system: HS 578T breast
NCI/ADR-RES ovarian = test system: NCI/ADR-RES ovarian

Measured: growth

CC1=C2[C@@H](CC1)[C@]1(C)O[C@@](C3CCCCC3)(C[C@H]1OC(=O)CO)[C@H]2OC(=O)/C=C/c1ccccc1
active: OVCAR-8 ovarian 5.17% | HS 578T breast -15.2% | NCI/ADR-RES ovarian -2.43%
inactive: SR leukemia 52.1% | RPMI-8226 leukemia 58.5% | OVCAR-5 ovarian 88.8% | OVCAR-4 ovarian 92.9% | SK-OV-3 ovarian 86% | IGROV1 ovarian 85.1% | OVCAR-3 ovarian 85%

CC1(C)OB(O)c2cc(-c3nc4ccc5[nH]ncc5c4c4c3CCCC4)ccc21
inactive: SR leukemia 24.5% | RPMI-8226 leukemia 28.1% | OVCAR-8 ovarian 46.3% | OVCAR-5 ovarian 105% | OVCAR-4 ovarian 67.1% | SK-OV-3 ovarian 33.1% | IGROV1 ovarian 38.7% | OVCAR-3 ovarian 94.6% | HS 578T breast 68.7% | NCI/ADR-RES ovarian 61.8%

O=C(O)c1cn(C2CC2)c2cc(N3CCN(C(=O)Nc4nc(-c5ccc(Br)cc5)cs4)CC3)c(F)cc2c1=O
inactive: SR leukemia 21.5% | OVCAR-8 ovarian 10% | OVCAR-5 ovarian 32.5% | OVCAR-4 ovarian 26.6% | IGROV1 ovarian 28.8% | NCI/ADR-RES ovarian 69.4%
active: RPMI-8226 leukemia -9.26% | SK-OV-3 ovarian 0.843% | OVCAR-3 ovarian 8.58% | HS 578T breast 3.4%

NS(=O)(=O)c1ccc(NC(=O)/C(=C\c2ccc(Cl)cc2Cl)NC(=O)c2ccccc2)cc1
inactive: SR leukemia 96.6% | RPMI-8226 leukemia 92.2% | OVCAR-8 ovarian 101% | OVCAR-5 ovarian 108% | OVCAR-4 ovarian 97.7% | SK-OV-3 ovarian 96.3% | IGROV1 ovarian 74.9% | OVCAR-3 ovarian 113% | HS 578T breast 89.6% | NCI/ADR-RES ovarian 98.2%

O=C(/C=C/C12c3ccccc3C(c3ccccc31)C1C(=O)NC(=O)C12)c1ccc(Br)cc1 (stereo not given)
inactive: SR leukemia 14.4% | OVCAR-8 ovarian 19.6% | OVCAR-5 ovarian 59.6% | OVCAR-4 ovarian 63.9% | SK-OV-3 ovarian 72.5% | IGROV1 ovarian 48% | OVCAR-3 ovarian 13% | HS 578T breast 45.2% | NCI/ADR-RES ovarian 45.1%
active: RPMI-8226 leukemia -10.7%

Cc1c(Cl)cccc1C(=O)Nc1nc2c(s1)CN(C(=O)c1ccc(C(F)(F)F)cc1)CC2
active: OVCAR-3 ovarian 0.113% | NCI/ADR-RES ovarian 5.22%
inactive: SR leukemia 21.3% | RPMI-8226 leukemia 10.6% | OVCAR-8 ovarian 10.1% | OVCAR-5 ovarian 57.5% | OVCAR-4 ovarian 38.5% | SK-OV-3 ovarian 36.4% | IGROV1 ovarian 17.9% | HS 578T breast 26.8%

O=C1Nc2c(C(=O)O)cccc2/C1=N/c1n[nH]c(=S)s1
inactive: SR leukemia 84.6% | RPMI-8226 leukemia 87.7% | OVCAR-8 ovarian 91% | OVCAR-5 ovarian 98% | OVCAR-4 ovarian 87.9% | SK-OV-3 ovarian 85.7% | IGROV1 ovarian 83% | OVCAR-3 ovarian 99.1% | HS 578T breast 87% | NCI/ADR-RES ovarian 101%

COc1ccc(N2CCN(C(=O)c3sc4nc(C)c(Br)c(C)c4c3N)CC2)cc1
inactive: SR leukemia 97.4% | RPMI-8226 leukemia 98.5% | OVCAR-8 ovarian 97.6% | OVCAR-5 ovarian 90.5% | OVCAR-4 ovarian 90.6% | SK-OV-3 ovarian 90.1% | IGROV1 ovarian 91.2% | OVCAR-3 ovarian 98.3% | HS 578T breast 92.8% | NCI/ADR-RES ovarian 101%

N#CC1=C(N)Oc2ccc3ccccc3c2C1c1ccc([N+](=O)[O-])cc1 (stereo not given)
inactive: SR leukemia 77.3% | RPMI-8226 leukemia 83% | OVCAR-8 ovarian 85.7% | OVCAR-5 ovarian 108% | OVCAR-4 ovarian 69.3% | SK-OV-3 ovarian 83.4% | IGROV1 ovarian 50.6% | OVCAR-3 ovarian 79.4% | HS 578T breast 90.2% | NCI/ADR-RES ovarian 94.6%

O=C(CSc1nc(-c2ccccc2)cc(=O)[nH]1)Nc1nc(-c2ccccc2)cs1
inactive: SR leukemia 45.1% | RPMI-8226 leukemia 96.1% | OVCAR-8 ovarian 97% | OVCAR-5 ovarian 95.9% | OVCAR-4 ovarian 96.1% | SK-OV-3 ovarian 84.1% | IGROV1 ovarian 57.8% | OVCAR-3 ovarian 101% | HS 578T breast 90% | NCI/ADR-RES ovarian 93.2%

O=C1/C(=C\c2cccc3nccnc23)SC(=S)N1CCc1ccc(O)cc1
inactive: SR leukemia 92.1% | RPMI-8226 leukemia 83% | OVCAR-8 ovarian 99.1% | OVCAR-5 ovarian 104% | OVCAR-4 ovarian 89.4% | SK-OV-3 ovarian 110% | IGROV1 ovarian 95.4% | OVCAR-3 ovarian 101% | HS 578T breast 95.4% | NCI/ADR-RES ovarian 96.9%

CC1(C)NCCC[C@]2(C)[C@H]3CC[C@H]4[C@H]5[C@H](C(=O)/C=C/c6cccnc6)CCC[C@]5(CO)CC[C@@]4(C)[C@]3(C)CC[C@@H]12
inactive: RPMI-8226 leukemia 13.1% | OVCAR-8 ovarian 55.5% | OVCAR-5 ovarian 74.8% | OVCAR-4 ovarian 75.3% | SK-OV-3 ovarian 108% | IGROV1 ovarian 26.6% | OVCAR-3 ovarian 60.1% | HS 578T breast 74.4% | NCI/ADR-RES ovarian 82.4%
active: SR leukemia -24.6%

CCN1C(=O)N(CC)C2C1N=C(SCc1ccc(Cl)cc1)N2/N=C/C=C/c1ccccc1OC (stereo not given)
inactive: SR leukemia 18.4% | RPMI-8226 leukemia 11.2% | OVCAR-8 ovarian 56.8% | OVCAR-5 ovarian 98.6% | OVCAR-4 ovarian 69.9% | SK-OV-3 ovarian 70.4% | IGROV1 ovarian 78.6% | OVCAR-3 ovarian 50.6% | HS 578T breast 57.3% | NCI/ADR-RES ovarian 26.4%

COc1ccc2c(c1)/C(=N/c1n[nH]c(=S)s1)C(=O)N2
inactive: SR leukemia 69.9% | RPMI-8226 leukemia 54.1% | OVCAR-8 ovarian 92.8% | OVCAR-5 ovarian 102% | OVCAR-4 ovarian 97.7% | SK-OV-3 ovarian 148% | IGROV1 ovarian 75.3% | OVCAR-3 ovarian 96.2% | HS 578T breast 91.7% | NCI/ADR-RES ovarian 94%

CNC(=O)c1ccccc1Nc1nc(Nc2cc(OC)c(OC)c(OC)c2)ncc1Br
active: SR leukemia 6.27% | OVCAR-8 ovarian -20.3% | OVCAR-4 ovarian -34.5% | SK-OV-3 ovarian -77.2% | IGROV1 ovarian 4.34% | OVCAR-3 ovarian -6.51% | HS 578T breast -3.22% | NCI/ADR-RES ovarian -10.7%
inactive: RPMI-8226 leukemia 41.5% | OVCAR-5 ovarian 13.3%

O=C(c1c[nH]c2ccccc12)c1n[nH]c(=S)n1-c1cccc(Br)c1
inactive: SR leukemia 76.8% | RPMI-8226 leukemia 84.1% | OVCAR-8 ovarian 93.5% | OVCAR-5 ovarian 89.7% | OVCAR-4 ovarian 87.1% | SK-OV-3 ovarian 91.8% | IGROV1 ovarian 60.6% | OVCAR-3 ovarian 86.4% | HS 578T breast 93.8% | NCI/ADR-RES ovarian 106%

COc1ccc(CNc2c3ccccc3nc3ccccc23)c(OC)c1
inactive: SR leukemia 18.1% | RPMI-8226 leukemia 34.9% | OVCAR-8 ovarian 37.8% | OVCAR-5 ovarian 50.3% | OVCAR-4 ovarian 39.7% | SK-OV-3 ovarian 63.3% | IGROV1 ovarian 22.4% | OVCAR-3 ovarian 69.2% | HS 578T breast 68.9% | NCI/ADR-RES ovarian 35.6%

C[C@H](C(=O)N(CCc1ccc(Cl)c(Cl)c1)Cc1cncs1)[C@@H]1CC[C@H](C[C@H](C)n2cc(CN3CCC(c4ccc(Cl)cc4)CC3)nn2)O1
active: SR leukemia -44.7%
inactive: RPMI-8226 leukemia 91.7% | OVCAR-8 ovarian 91% | OVCAR-5 ovarian 97% | OVCAR-4 ovarian 92.6% | SK-OV-3 ovarian 103% | IGROV1 ovarian 101% | OVCAR-3 ovarian 105% | HS 578T breast 98.7% | NCI/ADR-RES ovarian 105%

CN(CCCNC(=O)CCOCCOCCOCCNC(=O)Cc1ccc2ccc3cccc4ccc1c2c34)CCCNc1cc(-c2ccc3ccccc3c2)nc2ccccc12
active: SR leukemia -74.8% | RPMI-8226 leukemia -48.9% | OVCAR-8 ovarian -37.4% | OVCAR-5 ovarian -86.4% | OVCAR-4 ovarian -90.6% | SK-OV-3 ovarian -96.8% | IGROV1 ovarian -43.8% | OVCAR-3 ovarian -92% | HS 578T breast -58.9% | NCI/ADR-RES ovarian 8.51%

CCC1S/C(=N\N=C(\C)c2cc3cc(Cl)ccc3o2)N(c2ccccc2)C1=O (stereo not given)
inactive: SR leukemia 85.1% | RPMI-8226 leukemia 83.7% | OVCAR-8 ovarian 126% | OVCAR-5 ovarian 100% | OVCAR-4 ovarian 107% | SK-OV-3 ovarian 108% | IGROV1 ovarian 671% | OVCAR-3 ovarian 75.5% | HS 578T breast 52.4% | NCI/ADR-RES ovarian 90.8%

O=C(/C=C(O)/C=C/c1cccc2[nH]ccc12)/C=C/c1cccc2[nH]ccc12
active: RPMI-8226 leukemia 2.9%
inactive: SR leukemia 10.3% | OVCAR-8 ovarian 72.6% | OVCAR-5 ovarian 99.7% | OVCAR-4 ovarian 91.7% | SK-OV-3 ovarian 85.6% | IGROV1 ovarian 70.3% | OVCAR-3 ovarian 103% | HS 578T breast 91% | NCI/ADR-RES ovarian 87.6%

O=C(CCCCCNC(=O)c1cc(=O)c(O)co1)Nc1ccccc1
inactive: SR leukemia 101% | RPMI-8226 leukemia 95.7% | OVCAR-8 ovarian 104% | OVCAR-5 ovarian 102% | OVCAR-4 ovarian 110% | SK-OV-3 ovarian 118% | IGROV1 ovarian 106% | OVCAR-3 ovarian 109% | HS 578T breast 108% | NCI/ADR-RES ovarian 102%

O=[N+]([O-])c1cc(NS(=O)(=O)c2ccccc2)ccc1NS(=O)(=O)c1ccccc1
inactive: SR leukemia 128% | RPMI-8226 leukemia 109% | OVCAR-8 ovarian 93% | OVCAR-5 ovarian 106% | OVCAR-4 ovarian 106% | SK-OV-3 ovarian 102% | IGROV1 ovarian 119% | OVCAR-3 ovarian 111% | HS 578T breast 98.5% | NCI/ADR-RES ovarian 105%

Cc1ccc(C=C2C(=O)NC(=O)NC2=O)cc1
inactive: SR leukemia 96.9% | RPMI-8226 leukemia 103% | OVCAR-8 ovarian 100% | OVCAR-5 ovarian 107% | OVCAR-4 ovarian 110% | SK-OV-3 ovarian 105% | IGROV1 ovarian 104% | OVCAR-3 ovarian 105% | HS 578T breast 105% | NCI/ADR-RES ovarian 102%

CCOC(=O)C1=C(C)/C(=C\c2[nH]c(C)c(C(=O)OCC)c2C)N=C1C
inactive: SR leukemia 11.9% | RPMI-8226 leukemia 62.9% | OVCAR-8 ovarian 61.5% | OVCAR-5 ovarian 97.8% | OVCAR-4 ovarian 81.9% | SK-OV-3 ovarian 84.4% | IGROV1 ovarian 97% | OVCAR-3 ovarian 21.7% | HS 578T breast 103% | NCI/ADR-RES ovarian 88.9%

COCCn1cc(-c2csc(-c3c[nH]c4ccc(Br)cc34)n2)c2cccnc21
inactive: SR leukemia 17% | RPMI-8226 leukemia 22.2% | OVCAR-8 ovarian 21.8% | OVCAR-5 ovarian 55.5% | OVCAR-4 ovarian 31.2% | SK-OV-3 ovarian 47.1% | IGROV1 ovarian 42.3% | OVCAR-3 ovarian 39% | HS 578T breast 44.5% | NCI/ADR-RES ovarian 10.8%
